“And” between values parts separate entries of the source, which are not always exact repeats. Equal values may be shown once. Records with an inconclusive call do not appear. The source made the active and inactive calls. Unless noted, calls come from the whole dose curve; as a rule, active = well fitted curve in the direction sought with a large enough effect; inconclusive = small, poorly fitted or top-dose-only effect, or another doubt; inactive = no such curve, though single readings can be large; an effect the other way counts as inactive or inconclusive.
Tests used:
[1] = Cell Viability - HepG2 (AID 433; calls by dose curve;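 note: potency is the fitted concentration of half-maximal effect; cells exposed to compound for 40 hours; potency for ATP loss meaning cytotoxicity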); conditions: qHTS
Outline: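 Cytotoxicity read as ATP loss (CellTiter-Glo luminescence) after 40 hr compound exposure of HepG2, 1500 cells/well, 37 °C. AC50 by Hill equation; 0% set by DMSO, 100% inhibition by 100 uM tamoxifen.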

[2] = Cell Viability - Renal Proximal Tubule (AID 545); conditions: renal proximal tubule cells viability; series mostly up to 91.7 µM;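 note: cells exposed to compound for 40 hours; 0% = DMSO only and -100% = 100 µM tamoxifen; nearly all actives have a fitted effect of over 40% in size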
Outline: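 Viability taken as intracellular ATP (CellTiter-Glo luminescence) after 40 hr, 37 °C compound treatment of primary proximal tubule cells from rat kidney, 1000 cells/well; Hill-equation fits of qHTS concentration-response data gave AC50.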

[3] = Cellular Toxicity (caspase-3) HUV-EC-C (AID 656); conditions: HUV-EC-C cells, caspase-3 activation (apoptosis), vehicle = 0, 100 µM tamoxifen = 100%; series mostly up to 92.2 µM;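 note: 0% = DMSO basal and 100% = 100 µM tamoxifen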
Outline: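 Luminescent Caspase-Glo 3/7 readout after 16 h, 37 °C compound exposure of HUV-EC-C endothelial cells, 1000 per well, complete medium. AC50 derived by Hill fitting, with DMSO as baseline and 100 uM tamoxifen as full activation.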

[4] = Cellular Toxicity (caspase-3) SHSY5Y (AID 657); conditions: SH-SY5Y caspase-3 activation, DMSO zero, 10 µM staurosporine = 100%; series mostly up to 91.7 µM
Outline: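 Luminescent Caspase-Glo 3/7 read-out, 1 hr room temperature, follows 16 hours of compound treatment of SH-SY5Y cells at 37 °C. Normalization: DMSO basal, 10 uM staurosporine as 100%; AC50 values from Hill-equation concentration-response fits.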

[5] = Cellular Toxicity (caspase-3) MRC-5 (AID 659); conditions: MRC-5 cells, luminescence, normalized: DMSO 0%, 10 µM staurosporine 100%; series mostly up to 91.7 µM
Outline: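 Luminescence from caspase-cleaved aminoluciferin substrate (Caspase-Glo 3/7, 1 hr RT) reports caspase 3/7 activity in MRC-5 lung fibroblasts after 16 hr compound exposure. Normalized to DMSO basal and 10 uM staurosporine as 100%; AC50 from Hill fits.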

[6] = molecular target: Cytochrome P450 3A4 (Homo sapiens) (UniProt P08684); test: qHTS Assay for Inhibitors and Substrates of Cytochrome P450 3A4 (AID 884); conditions: recombinant CYP3A4, Luciferin-PPXE luminescence; series mostly up to 57.1 µM; note: nearly all actives have a fitted effect of over 50% in size; note: potency is the fitted concentration of half-maximal effect
Cytochrome P450 3A4 (Homo sapiens), sequence (P08684 whole entry, looked up): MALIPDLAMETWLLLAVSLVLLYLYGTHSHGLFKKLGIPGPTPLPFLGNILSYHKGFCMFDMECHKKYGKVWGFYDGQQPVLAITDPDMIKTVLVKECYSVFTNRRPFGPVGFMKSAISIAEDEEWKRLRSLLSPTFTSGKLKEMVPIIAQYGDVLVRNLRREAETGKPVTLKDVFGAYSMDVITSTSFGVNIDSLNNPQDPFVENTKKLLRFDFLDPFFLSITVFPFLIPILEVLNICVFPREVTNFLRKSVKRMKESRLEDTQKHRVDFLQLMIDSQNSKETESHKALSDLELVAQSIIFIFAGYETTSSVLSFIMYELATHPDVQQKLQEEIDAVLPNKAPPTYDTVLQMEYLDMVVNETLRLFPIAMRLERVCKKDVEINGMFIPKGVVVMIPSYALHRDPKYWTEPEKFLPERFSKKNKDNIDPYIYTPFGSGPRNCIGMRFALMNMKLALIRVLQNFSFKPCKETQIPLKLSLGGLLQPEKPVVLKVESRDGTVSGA
Outline: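 20 nM human CYP3A4 with 25 uM Luciferin-PPXE (at KM) in 200 mM KPO4, preincubated 10 min with compound; NADPH regeneration started a 60 min RT reaction. Luciferin detected by luminescence, normalized to 57 uM ketoconazole as full inhibition.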

[7] = MultiTox-Fluor Cytotoxicity Assay - LYMP1-002 - Live Cells (AID 955); conditions: LYMP1-002 lymphoblastoid live-cell protease fluorescence viability; series mostly up to 46.1 µM; note: % is set by controls: 0 for no effect and ±100 for the full control effect
Outline: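 Human lymphoblastoid LYMP1-002 cells, 2500/well, treated 16 h at 37 C in complete medium. Live-cell protease activity via GF-AFC fluorescence (Ex/Em 405/510) after 60 min reagent incubation; AC50 from Hill fits.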

[8] = Cell Viability - LYMP1-003 - Assay at 24 hr (AID 963); conditions: LYMP1-003 lymphoblastoid cell viability; series mostly up to 92.2 µM;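 note: plate controls were DMSO only for no effect and tetraoctylammonium bromide positive control for full effect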
Outline: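 Human lymphoblastoid LYMP1-003 cells, 2500/well, treated 24 h at 37 C in complete medium. Viability read as intracellular ATP by CellTiter-Glo luminescence after 30 min at room temperature; AC50 from Hill-equation fits of qHTS concentration-response.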

[9] = Cell Viability - LYMP2-004 (AID 966); conditions: LYMP2-004 lymphoblastoid cell viability, qHTS; series mostly up to 92.2 µM;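 note: plate controls were DMSO only for no effect and tetraoctylammonium bromide control for full effect; nearly all actives have a fitted effect of over 65% in size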
Outline: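 Lymphoblastoid LYMP2-004 cells, 2500 per well, were preincubated for 5 hr and then treated with compound for 24 h at 37 C in complete medium. Viability was read as cellular ATP by CellTiter-Glo luminescence, and AC50 values were taken from Hill fits to concentration-response data.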

[10] = Cell Viability - LYMP2-009 (AID 968); conditions: LYMP2-009 lymphoblastoid cell viability; series mostly up to 92.2 µM;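 note: 0% = DMSO alone and the full-kill end = tetraoctylammonium bromide at 92 µM; nearly all actives have a fitted effect of over 55% in size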
[11] = Cell Viability - LYMP2-017 (AID 972); conditions: LYMP2-017 lymphoblastoid cell viability; series mostly up to 92.2 µM; note: % is set by controls: 0 for no effect and ±100 for the full control effect; nearly all actives have a fitted effect of over 55% in size
Outline: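 LYMP2-017 human lymphoblastoid cells (2500/well) settled 5 hr at 37 C, then exposed to compound 24 hr at 37 C in complete medium. Viability taken as intracellular ATP by CellTiter-Glo luminescence after 30 min at RT; AC50 from Hill fits.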

[12] = Cell Viability - LYMP2-025 (AID 976); conditions: LYMP2-025 lymphoblastoid cell viability; series mostly up to 92.2 µM;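 note: plate controls were DMSO only for no effect and tetraoctylammonium bromide control for full effect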
Outline: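 Human lymphoblastoid LYMP2-025 cells, 2500/well, exposed 24 h at 37 C in complete medium in 1536-well qHTS. Viability as cellular ATP by CellTiter-Glo luminescence; AC50 from Hill fits of concentration-response data.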

[13] = Cell Viability - LYMP2-012 (AID 982); conditions: LYMP2-012 lymphoblastoid cell viability qHTS; series mostly up to 92.2 µM;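 note: cellular ATP by luciferase luminescence where a drop means cytotoxicity; cells exposed to compound for one day before reading; 0% = DMSO only and full loss = 92 µM tetraoctylammonium bromide; nearly all actives have a fitted effect of over 55% in size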
[14] = Cell Viability - LYMP2-016 (AID 984); conditions: LYMP2-016 lymphoblastoid cell viability, qHTS; series mostly up to 92.2 µM; note: % is set by controls: 0 for no effect and ±100 for the full control effect; nearly all actives have a fitted effect of over 55% in size
Outline: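 Cytotoxicity was scored by luminescent ATP content (CellTiter-Glo) after 24 h compound exposure at 37 C of a human lymphoblastoid line at 2500 cells/well. Concentration-response data were fitted to the Hill equation for AC50.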

[15] = Cell Viability - LYMP1-002 - Assay at 40 hr (AID 994); conditions: LYMP1-002 lymphoblastoid cell viability; series mostly up to 92.2 µM;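 note: 0% = DMSO only and full inhibition = 92 µM tetraoctylammonium bromide; nearly all actives have a fitted effect of over 60% in size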
Outline: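 LYMP1-002 human lymphoblastoid cells (2500/well, complete medium) were treated with compounds for 40 hr at 37 C. Intracellular ATP was measured by CellTiter-Glo luminescence, and AC50 values came from Hill-equation fits of concentration-response data; tetraoctylammonium bromide was the positive control.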

[16] = qHTS Assay for Identification of Small Molecule Inducers of Hypoxia Response (AID 2120; active = well fitted curve in the direction sought with a large enough effect in the signal ratio, with a control signal flat, not every such curve was filed as active; the % refers to the signal ratio; note: 0% is about no effect); conditions: hypoxia response reporter cells, beta-lactamase ratio readout; series mostly up to 104 µM
Outline: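 HRE-bla ME-180 cells in Opti-MEM with 0.5% dialyzed FBS, pre-plated 4-5 h, then compound titration for 17 h at 37 degrees Celsius. CCF4 loaded 2.5 h at room temperature; 460/530 nm ratio gave %Activity and AC50 for induction.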

[17] = qHTS assay for small molecule antagonists of retinoid X receptor alpha signaling (AID 588546); conditions: HEK293T RXRa-UAS-bla, beta-lactamase ratio, antagonist mode; measured here: W530 green channel, cytotoxicity proxy;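 note: cells stimulated with 9-cis-retinoic acid as agonist; % is set by controls: 0 for no effect and ±100 for the full control effect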
Outline: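 Beta-lactamase reporter inhibition, read as CCF4 fluorescence ratio (ex 405, em 460/530 nm) after 2 h at RT. HEK293T UAS-bla cells, 2500/well, were stimulated with 9-cis-RA at 500 or 100 nM final alongside test compound for 18 h at 37 C.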

[18] = qHTS assay for environmental chemicals that activate the Aryl hydrocarbon Receptor (AhR) signaling pathway (AID 651777); conditions: 1A2-DRE human hepatoma cells, luciferase, 24 h; activation: stronger effect = higher value; note: nearly all actives have a fitted effect of over 15% in size; note: potency is the fitted concentration of half-maximal effect; for activation: % of control where 0% means no effect
Outline: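 Quantitative HTS in stably transfected human liver-derived cells whose luciferase gene sits downstream of the CYP1A2 promoter and dioxin response element. After 24 hr exposure at 37 C, One-Glo luminescence was measured.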

[19] = molecular target: Peroxisome proliferator-activated receptor alpha (Homo sapiens) (UniProt Q07869); test: qHTS assay for small molecule agonists of the peroxisome proliferator-activated receptor alpha (PPARalpha) signaling pathway (AID 651778); conditions: PathHunter PPARalpha complementation, chemiluminescence, 6 h; stronger effect = higher value; note: % of control where 0% means no effect
Peroxisome proliferator-activated receptor alpha (Homo sapiens), sequence (Q07869 whole entry, looked up): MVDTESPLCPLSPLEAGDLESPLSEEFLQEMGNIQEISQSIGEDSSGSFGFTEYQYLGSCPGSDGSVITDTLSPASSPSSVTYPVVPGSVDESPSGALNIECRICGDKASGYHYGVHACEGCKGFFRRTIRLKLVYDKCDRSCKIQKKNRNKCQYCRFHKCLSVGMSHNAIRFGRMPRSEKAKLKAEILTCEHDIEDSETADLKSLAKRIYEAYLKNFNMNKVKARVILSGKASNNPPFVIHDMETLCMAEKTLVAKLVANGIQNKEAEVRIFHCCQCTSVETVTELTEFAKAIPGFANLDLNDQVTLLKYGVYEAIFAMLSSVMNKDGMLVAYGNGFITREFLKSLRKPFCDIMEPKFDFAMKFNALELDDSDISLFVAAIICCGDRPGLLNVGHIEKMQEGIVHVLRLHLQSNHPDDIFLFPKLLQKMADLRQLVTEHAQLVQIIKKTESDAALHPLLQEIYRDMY
Outline: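 Cells plated at 2,000/well and held overnight at 37 C, 5% CO2, then compound added by pin tool for 6 hr; after PathHunter detection reagent and 60 min at room temperature, chemiluminescence from enzyme complementation was read.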

[20] = qHTS assay for small molecule agonists of the antioxidant response element (ARE) signaling pathway measured by Nrf2-dependant transcriptional activity - cell viability counter screen (AID 720653; active = well fitted curve in the direction sought with a large enough effect in the repeat runs; an effect the other way counts as inactive or inconclusive; note: % is set by controls: 0 for no effect and ±100 for the full control effect); conditions: ARE-bla HepG2 viability, CellTiter-Glo ATP luminescence, 16 h; stronger effect = lower value
Outline: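 ARE-bla HepG2 cells (2,000/well) rested 5 hrs at 37C/5% CO2, then exposed to compounds in DMSO for 16 hrs. Viability was read in the same wells as intracellular ATP by luminescence, 30 min at room temperature after reagent addition.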

Cc1ccc(OP(=O)(Oc2ccc(C)cc2)Oc2ccc(C)cc2)cc1
-10.5% and -16.2%: max response [17]
active: Potency [6] 7.94 µM
inactive: Potency [1] > 92 µM | outcome [2] | outcome [3] | outcome [4] | outcome [5] | outcome [7] | outcome [8] | Potency [9] | Potency [10] | Potency [11] | Potency [12] | Potency [13] | Potency [14] | Potency [15] | Potency [16] | activation [18] 5.07% and 5.6% | max response [19] -4.04% and -0.382% | max response [20] -0.985% and -5.89%

O=c1ccc(=O)[nH][nH]1
-4.32% and 8.97%: max response [17]
inactive: Potency [1] > 92 µM | outcome [2] | outcome [3] | outcome [4] | outcome [5] | Potency [6] | outcome [7] | outcome [8] | Potency [9] | Potency [10] | Potency [11] | Potency [12] | Potency [13] | Potency [14] | Potency [15] | Potency [16] | activation [18] 0.524% and -2.54% | max response [19] -0.0075% and -1.1% | max response [20] 27.2% and 14.4%

C/C=C/CC#N
inactive: Potency [1] > 92 µM | outcome [2] | outcome [3] | outcome [4] | outcome [5] | Potency [6] | outcome [7] | outcome [8] | Potency [9] | Potency [10] | Potency [11] | Potency [12] | Potency [13] | Potency [14] | Potency [15] | Potency [16] | activation [18] -0.768% | max response [19] -3.98% | max response [20] -11.2%
5.46%: max response [17]

O=Cc1ccc2c(c1)OCO2
-8.14%: max response [17]
inactive: Potency [1] > 92 µM | outcome [2] | outcome [3] | outcome [4] | outcome [5] | Potency [6] | outcome [7] | outcome [8] | Potency [9] | Potency [10] | Potency [11] | Potency [12] | Potency [13] | Potency [14] | Potency [15] | Potency [16] | activation [18] -0.902% | max response [19] -6.34% | max response [20] 2.8%

CCCCC(CC)COC(=O)c1ccc(C(=O)OCC(CC)CCCC)c(C(=O)OCC(CC)CCCC)c1 (stereo not drawn)
inactive: Potency [1] > 92 µM | outcome [2] | outcome [3] | outcome [4] | outcome [5] | Potency [6] | outcome [7] | outcome [8] | Potency [9] | Potency [10] | Potency [11] | Potency [12] | Potency [13] | Potency [14] | Potency [15] | Potency [16] | activation [18] -0.0808% | max response [19] -3.57% | max response [20] -7.7%
-7.98%: max response [17]

CC(C)OS(C)(=O)=O
5.36%: max response [17]
inactive: Potency [1] > 92 µM | outcome [2] | outcome [3] | outcome [4] | outcome [5] | Potency [6] | outcome [7] | outcome [8] | Potency [9] | Potency [10] | Potency [11] | Potency [12] | Potency [13] | Potency [14] | Potency [15] | Potency [16] | activation [18] 1.58% | max response [19] -9.26% | max response [20] -6.13%

CCCCOC(C)=O
inactive: Potency [1] > 92 µM | outcome [2] | outcome [3] | outcome [4] | outcome [5] | Potency [6] | outcome [7] | outcome [8] | Potency [9] | Potency [10] | Potency [11] | Potency [12] | Potency [13] | Potency [14] | Potency [15] | Potency [16] | activation [18] -0.098% | max response [19] -4.39% | max response [20] 10.3%
-8.9%: max response [17]

O=Cc1ccc(Cl)cc1Cl
inactive: Potency [1] > 92 µM | outcome [2] | outcome [3] | outcome [4] | outcome [5] | Potency [6] | outcome [7] | outcome [8] | Potency [9] | Potency [10] | Potency [11] | Potency [12] | Potency [13] | Potency [14] | Potency [15] | Potency [16] | activation [18] -0.378% | max response [19] -4.79% | max response [20] 1.04%
-13.3%: max response [17]

Nc1cc(Cl)ccc1O
inactive: Potency [1] > 92 µM | outcome [2] | outcome [3] | outcome [4] | outcome [5] | Potency [6] | outcome [7] | outcome [8] | Potency [9] | Potency [11] | Potency [12] | Potency [13] | Potency [14] | Potency [16] | max response [19] 0.902% | max response [20] -22.1%
active: Potency [18] 44.7 µM
-1.3%: max response [17]

Cc1ccc([N+](=O)[O-])cc1
1.21%: max response [17]
inactive: Potency [1] > 92 µM | outcome [2] | outcome [3] | outcome [4] | outcome [5] | Potency [6] | outcome [7] | outcome [8] | Potency [9] | Potency [10] | Potency [11] | Potency [12] | Potency [13] | Potency [14] | Potency [15] | Potency [16] | activation [18] -0.408% | max response [19] -0.114% | max response [20] -6.34%

CC(C)[N+](=O)[O-]
inactive: Potency [1] > 92 µM | outcome [2] | outcome [3] | outcome [4] | outcome [5] | Potency [6] | outcome [7] | outcome [8] | Potency [9] | Potency [10] | Potency [11] | Potency [12] | Potency [13] | Potency [14] | Potency [15] | Potency [16] | activation [18] 0.897% | max response [19] -6.42% | max response [20] 1.53%
10.7%: max response [17]

ClCC(Cl)Cl
inactive: Potency [1] > 92 µM | outcome [2] | outcome [3] | outcome [4] | outcome [5] | Potency [6] | outcome [7] | outcome [8] | Potency [9] | Potency [10] | Potency [11] | Potency [12] | Potency [13] | Potency [14] | Potency [15] | Potency [16] | activation [18] 1.04% | max response [19] 4.99% | max response [20] -5.62%
2.25%: max response [17]

Reference: PubChem BioAssay (NCATS)
